Screens as filed in PubChem BioAssay.
Shown is part of a subset that was picked to be rich in hits.
CapD inh: CapD enzyme inhibition; 140,000 compounds, 0.23% hits; purified CapD enzyme, fluorescence intensity read-out; stronger effect = lower value; z-score (test concentration not listed); in the data active = z-score mostly below about -2.9, no sharp cut-off; inactive = mostly above about -1.9
Starred values were filed as active, the others as inactive.

SMILES	CapD inh
C(=Nc1ccccc1)c1ccccc1	0.1
N#C/C(=C\c1cccc(O)c1)C(=O)O	-1.1
O=C(O)c1cccc(-c2ccc(/C=C3/SC(=O)N(c4ccccc4)C3=O)o2)c1	18
O=C(O)C1Nc2ccccc2C2C=CCC12 (centres undefined)	-8.8*
CCOC(=O)c1sc(NC(=O)c2cccc(OC)c2)nc1-c1ccccc1	0.62
COc1ccc2cc3cc(C(=O)N4CCN(Cc5ccccc5)CC4)oc3nc2c1	29
COc1ccc(Oc2ccccc2OC)cc1	-0.67
NC(=O)CSc1nc(N)cc(=O)[nH]1	-0.16
O=C(CSc1cc(Cl)nc(Cl)c1)NNc1ccccc1	-0.02
CCOC(=O)C(Cc1ccc(Cl)cc1)NC(=O)OCCc1ccccc1Cl (centres undefined)	0.86
O=C(O)CN1C(=O)Nc2ccc(Br)cc2C1c1ccccc1 (centres undefined)	0.8
Cc1ccc2c(=O)cc(-c3ccc(F)cc3)oc2c1	-0.21
Cc1c(-c2csc(-c3ccno3)n2)sc2ccccc12	-3.5*
COC(=O)N=Nc1c(O)[nH]c2ccc(Br)cc12	-0.73
CC(=O)C1=C(O)C(=O)N(c2ccc(O)cc2)C1c1ccc2c(c1)OCO2 (centres undefined)	-0.81
Cc1ccc(-c2nc3ccccc3c(=O)o2)cc1	0.44
COc1ccc(S(=O)(=O)N2CCC(c3ccccc3OC)CC2)cc1	0.045
CCCCN1C(=O)C2C(C(=O)Nc3ccc(C(C)C)cc3)C3C=CC2(O3)C1C(=O)NC1CCCCC1 (centres undefined)	60
CCOC(=O)c1c(C)cc(C)[nH]c1=O	17
Cc1ccc2c(c1)N(C(=O)CCC(=O)NCc1ccco1)CCO2	-0.075
COC(=O)c1ccc2c(=O)n(CCc3ccc(OC)c(OC)c3)c(SCC(=O)Nc3ccc(OC)cc3OC)nc2c1	0.34
COc1ccc(CN2C(=O)C(=O)N(Cc3ccc(Cl)cc3)C2=O)cc1OC	-0.66
CN1C(=O)/C(=c2/[nH][nH]c(=O)/c2=C\C=C\c2ccccc2)C(=O)c2ccccc21	-5.2*
FC(F)(F)c1cccc(N2NC3(CCCCC3)NC2=S)c1	-0.23
COc1cc(/C=C2\SC(NC(C)=O)=NC2=O)ccc1Oc1ccc(C(F)(F)F)cc1[N+](=O)[O-]	-0.085
SMILES	CapD inh
Cc1nc(COc2ccccc2Cl)sc1C(=O)/C=C/N(C)C	6.8
CSC1=C(C#N)C(=C(C#N)C#N)NC(C)=N1	-4.5*
CC(C)=C1C2C=CC1C1C(=O)N(c3ccccc3)C(=O)C21 (centres undefined)	0.05
CCC(=S)/C=C1\Sc2ccc(OC)cc2N1CC	16
O=C(/C=C/Nc1ccc(Cl)c([N+](=O)[O-])c1)c1ccc(OCCCF)cc1	0.7
FC(F)(F)N(c1ccccc1)c1ccccc1	0.33
CCOc1c(NC(=O)c2ccc(N)cc2)cc(NC(=O)c2ccc(N)cc2)cc1C(N)=O	16
O=C1CSC(N=Nc2c(O)[nH]c3ccccc23)=N1	-4.1*
O=C1CSC(=S)N1/N=C/c1cccnc1	-4*
CC(=O)Nc1ccc2nc(NC(=O)C(C)(C)C)sc2c1	-0.36
CCOC(=O)c1[nH]c(=O)[nH]c1CN(Cc1ccco1)Cc1[nH]c(=O)[nH]c1C(=O)OCC	0.43
C=CCN1C(=O)/C(=C\c2ccc(-c3ccc(Cl)c([N+](=O)[O-])c3)o2)C(=O)NC1=S	-0.33
O=[N+]([O-])/C=C/c1c(F)cccc1Cl	0.67
O=C(NCc1cccs1)c1cc(-c2ccco2)on1	0.18
O=C(O)c1ccc(NC(=O)C2CC(=O)N(Cc3ccc4c(c3)OCO4)C(=Nc3ccc(Cl)cc3)S2)cc1 (centres undefined)	-0.34
CN(C)/C=C/C(=O)c1ccco1	-4.4*
N#C/C(=N\Nc1cc(C(F)(F)F)cc(C(F)(F)F)c1)C(=O)c1ccco1	-2.6
CC(C)C(=O)NC(C)C(c1cccs1)N1CCOCC1 (centres undefined)	-0.39
O=C1OC/C(=C(\O)c2ccc(Cl)cc2)C1=O	-5.4*
CC(C)(C)S(=O)(=O)/C(C#N)=C/c1cc2ccccc2o1	1.3
CNC(=O)c1c[nH]c2ccc(S(=O)(=O)Nc3ccc(C(C)C)cc3)cc2c1=O	-0.3
O=S(=O)(c1cc(Cl)sc1Cl)N1CCN(c2cccc3[nH]ccc23)CC1	0.69
CC(=O)N(C(C)=O)c1cc(C(=O)O)ccc1Sc1ccc(Br)cc1	-11*
COc1ccc(/C=N/n2c(N(C(C)=O)C(C)=O)nc(-c3ccccc3)c2-c2ccccc2)cc1	-1.4
CS(=O)(=O)c1ccc(C(=O)Nc2ccccc2)cc1	-2.9*
SMILES	CapD inh
O=C1NC(=S)NC(=O)C1=C/C=C/c1ccco1	-11*
CC(=O)Oc1ccc(-n2c(C)cc(/C=C3\C(=O)NC(=S)N(c4ccc(C)cc4)C3=O)c2C)cc1	-0.56
CC(C)c1cccc(C(C)C)c1OCCCN1CCOCC1	0.58
CC(=O)Nc1ccc(N/C(C)=C/C(=O)c2cccnc2)cc1	-4.1*
CC(=O)Nc1nonc1N1CCCC1=O	0.08
O=C1CCCC2=C1C(c1ccc(Cl)cc1)Nc1ccccc1N2 (centres undefined)	-2.6
CCN(CC)c1ccc(C(=O)NNC(=O)NCCNc2ccc([N+](=O)[O-])cn2)cc1	9.9
CN1/C(=C\C=C2C(=O)c3ccccc3C2=O)Sc2ccccc21	-0.57
CCS(=O)(=O)C1=NSC2=NC(=O)/C(=C\c3ccco3)C(=N)N21	-3.4
CCC(Cc1ccccc1)NC(=O)c1ccc2c(c1)NC(=O)c1ccccc1S2 (centres undefined)	0.4
CN=C(Nc1ccc(Cl)cc1)c1cccnc1	-0.42
C[n+]1c(/C=C/Nc2ccccc2)sc2ccccc21	-4.4*
Cc1ccc(NC(=O)CCNS(=O)(=O)c2ccc3[nH]c(=O)ccc3c2)cc1Cl	-0.085
O=C(NCCSCc1ccco1)Nc1cc(Cl)cc(Cl)c1	0.21
